Data: the supplement of paper PMC10338343
± gives the standard deviation. In all, about 8,200 sequences were measured (“pre-steady-state target cleavage rate”: median about 0.024, highest 2% from about 1.3 on). Shown is part of a subset that was picked to be rich in the highest values.

System: MIWI (PIWIL1) piRISC loaded with L1MC piRNA (30 nt)
Assay: pre-steady-state target cleavage rate (min^-1); MIWI and MILI are mouse PIWI proteins and EfPiwi is from a freshwater sponge; tags in brackets are library labels; higher = faster piRNA-guided slicing of the target
Conditions: guide: L1MC piRNA 5'p-UAACUAAAUACUAUGCAAGCUGUAGGUCCU
Protocol: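 Cleave-'n-Seq: a library of target RNAs (target site embedded in constant flanks, ACAGCATTCCGCGTTAGTGATATCCG... 5' flank; DNA-blocked outside the site) at 0.1 nM was incubated with 1 nM active mouse MILI or MIWI piRISC (synthetic 5'-monophosphorylated piRNA guide) with or without 500 nM mouse GTSF1 at 33 °C for 1 min to 16 h. Uncleaved targets were sequenced and normalised to non-target controls, and the pooled three trials were fitted to a burst-and-steady-state model to give the pre-steady-state cleavage rate (min^-1; k3 is constrained to at most 1e-4). Sequence is the target site only; target names encode pairing extent (gX:gY) and contiguous / 1-mismatch / 2-mismatch / bulge geometry. Fits with R² ≤ 0 are excluded.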

[1] = auxiliary factor: 500 nM mouse GTSF1
[2] = auxiliary factor: none (no GTSF1)

Sequence | pre-steady-state target cleavage rate [1] | pre-steady-state target cleavage rate [2]
UCCUGGAUGUGCUUGCAUAGUAAUUAGUUA | 0.0816 ± 0.011 | 0.0162 ± 0.0045
UCCUGCUACGCUUGCAUAGUAUUUAGUUA | 1.12 ± 0.08 | 0.0532 ± 0.011
UCGACCUUCAGCUUGCAUAGUAUUUAGAAA | 0.659 ± 0.064 | 0.0103 ± 0.0029
UGGACCUACAUCUUGCAUAGUAUUUAGUUA | 1.38 ± 0.043 | 0.0737 ± 0.012
UCGAGGUACAGCUUGCAUAGUAUUUUCAAA | 0.278 ± 0.038 | 0.00215 ± 0.0021
UCGACCAUGAGCUUGCAUAGUAUUUAGUAA | 0.804 ± 0.049 | 0.0343 ± 0.0083
AGGACCUACAGCUUGCAUUGUAUUUAGUUA | 0.926 ± 0.04 | 0.0656 ± 0.015
UCCACCUACUGCUUGCAAAGUAUUUAGUUA | 0.623 ± 0.025 | 0.0305 ± 0.0052
AGGACCUACCAGCUUGCAUAGUAUUUAGUUA | 1.17 ± 0.069 | 0.0704 ± 0.014
UCGAGCUACAGCAUGCAUAGUAUUUAGUUA | 1.19 ± 0.054 | 0.0332 ± 0.0062
UGGACCUACAGCUUGCAUGGUAUUUAGUUA | 1.38 ± 0.079 | 0.0478 ± 0.01
UCCUCGUACAGCUUGCUUAGUAUUUAGUUA | 1.51 ± 0.069 | 0.0419 ± 0.0089
UCGACCUACCAGCUUGCAUAGUAUUUAGUUA | 1.29 ± 0.064 | 0.0725 ± 0.016
UCCUCCUACUGCUUGCAUAGUAUUUAGAUA | 0.185 ± 0.024 | 0.0115 ± 0.002
UCCACCUACAGCUUGCAUUGUAUUUACAAA | 0.112 ± 0.024 | 
UGGACCUACAGCUUGCUAGUAUUUAGUUA | 0.0515 ± 0.013 | 0.00386 ± 0.0022
AGGACCAACAGCUUCCAUAGUAUUUAGUUA | 0.0962 ± 0.019 | 0.00538 ± 0.0017
UCGACCUACAGCUUGCAUAGUAUUUUAGUUA | 1.21 ± 0.053 | 0.0302 ± 0.0073
UCGACCUACAGCUUGGAUAGUAUUUAGUUA | 1.72 ± 0.055 | 0.0599 ± 0.01
UCCACCUACAGCUUGCUUAGUAUUUAGAAA | 0.226 ± 0.037 | 
UGGAGCUACAGCUUGCAUAGUAUUUAGUUA | 1.25 ± 0.045 | 0.0783 ± 0.012

Sequence | pre-steady-state target cleavage rate [1] | pre-steady-state target cleavage rate [2]
UCGACGUACAGCUUCCAUAGUAUUUAGUUA | 0.0527 ± 0.011 | 0.00418 ± 0.0013
UCCUGGAACAGCUUGGAUAGUAUUUUGUUA | 0.745 ± 0.075 | 0.0289 ± 0.0047
UCGAGCUACAGCUUGCAUAGUAUUUAGAAA | 0.407 ± 0.039 | 0.0061 ± 0.0023
UCGACCUACAGCUUGUCAUAGUAUUUAGUUA | 0.742 ± 0.083 | 0.00458 ± 0.0029
UCCUCCUACAGCUUGCAUAGUAUUUUAGUUA | 1.04 ± 0.044 | 0.0227 ± 0.0055
UGGCCCUACAGCUUGCAUAGUAUUUAGUUA | 1.39 ± 0.11 | 0.0833 ± 0.015
AGAACCUACAGCUUGCAUAGUAUUUAGUUA | 1.43 ± 0.047 | 0.0851 ± 0.013
UCCUCCUACUGCUUGCAUAGUAUAUAGUUA | 0.472 ± 0.026 | 0.0228 ± 0.0045
UCGACCAACAGCUUGCUUAGUAUUUAGUUA | 1.47 ± 0.05 | 0.0416 ± 0.0081
UCCACCUACAGCUUGCUUAGUAUUUAGUAA | 0.484 ± 0.044 | 0.0103 ± 0.0023
UCCUGCGUACAGCUUGCAUAGUAUUUAGUUA | 1.33 ± 0.062 | 0.0785 ± 0.016
UGGACCUGCAGCUUGCAUAGUAUUUAGUUA | 1.57 ± 0.099 | 0.0683 ± 0.013
AGGACACUACAGCUUGCAUAGUAUUUAGUUA | 1.13 ± 0.083 | 0.0749 ± 0.011
UCGACCUACAGCGUGCAUAGUAUUUAGUUA | 1.73 ± 0.072 | 0.0576 ± 0.0085
AGGACCUACAGCAUUGCAUAGUAUUUAGUUA | 1.28 ± 0.12 | 0.0689 ± 0.014
UCGACCUACAGCUUGAAUAGUAUUUAGUUA | 1.48 ± 0.05 | 0.0397 ± 0.0067
UCCUGGAUGAGCUACCAUAGUAUUUAGUUA | 0.0107 ± 0.0041 | 
UCCACCUACAGCUUGCAUAGUUUUUACUUA | 0.173 ± 0.03 | 0.0106 ± 0.0026
UGGACCAACAGCUUGGAUAGUAUUUAGUUA | 1.49 ± 0.054 | 0.0691 ± 0.011
AGGACCUACAGUUGCAUAGUAUUUAGUUA | 0.988 ± 0.07 | 0.0102 ± 0.0034
UCCUGGAACAGCUUGCUAUGUAUUUAGUUA | 0.0729 ± 0.011 | 0.00814 ± 0.0024

Sequence | pre-steady-state target cleavage rate [1] | pre-steady-state target cleavage rate [2]
GGGACCUACAGCUUGCAUAGUAUUUAGUUA | 1.32 ± 0.097 | 0.113 ± 0.025
UCCACCUACUGCUUGCAUAGUAUUUAGUUA | 0.697 ± 0.027 | 0.0467 ± 0.0067
UCGACCUACACGCUUGCAUAGUAUUUAGUUA | 1.23 ± 0.063 | 0.0454 ± 0.0074
UCCUGGAUGAGCUUGCAUAGUUUUUUGUUA | 0.0806 ± 0.014 | 0.0177 ± 0.0048
UCCUGGUACAGCCUUGCAUAGUAUUUAGUUA | 0.594 ± 0.049 | 0.0422 ± 0.0091
UCCUGGAUGUGCUUUGCAUAGUAUUUAGUUA | 0.251 ± 0.022 | 0.0142 ± 0.0043
UCCUCCUACAGCUUGGAUAGUAUUUAGUAA | 0.707 ± 0.045 | 0.0186 ± 0.0033
UCGACCUACAGCAAGCAUAGUAUUUAGUUA | 1.4 ± 0.083 | 0.00748 ± 0.0028
UGCUCCUACAGCUUGCAUAGUAUUUAGUAA | 1.07 ± 0.045 | 0.0382 ± 0.0079
UCGACCUACAGCUUGCAUGUAUUUAGUUA | 0.479 ± 0.05 | 0.00292 ± 0.0025
UCCACCUACAGCUUGCUUAGUAUUAAGUUA | 0.31 ± 0.03 | 0.00763 ± 0.0016
UCCUGGAUCAGCUUGCAAACUAUUUAGUUA | 0.0815 ± 0.0098 | 0.00677 ± 0.003
UCCUGGUACUGCUUGGAUAGUAUUUAGUUA | 0.391 ± 0.078 | 0.0193 ± 0.0036
UCCUGGAUGUCGAACCAUUGUAUAUAGUUA | < 0.0001 | 
AGGACCUACAGGAUGCAUAGUAUUUAGUUA | 1.06 ± 0.092 | 0.023 ± 0.0047
UCCUGCUAGAGCUUGCAUACUAUUUAGUUA | 0.248 ± 0.03 | 0.0221 ± 0.0058
UCGACCUACAGCUUGGAUAGUAUUUAGUAA | 0.859 ± 0.043 | 0.0299 ± 0.0054
UCGAGGUACAGCUUGCAUAGUAUUUAGUUA | 1.04 ± 0.066 | 0.0604 ± 0.0095
UCCUGCUACGAGCUUGCAUAGUAUUUAGUUA | 0.717 ± 0.073 | 0.0315 ± 0.0066
UCCUGGAUGAGCUAGCAUAGUAUUUAGUUA | 0.617 ± 0.05 | 0.0107 ± 0.0036
UCGACCUACUGCAUGCAUAGUAUUUAGUUA | 1.33 ± 0.056 | 0.0324 ± 0.0055

Sequence | pre-steady-state target cleavage rate [1] | pre-steady-state target cleavage rate [2]
UCCUGGUCCAGCUUGCAUAGUAUUUAGUUA | 0.717 ± 0.055 | 0.0383 ± 0.0079
AGGAGCUAGAGCUUGCAUAGUAUUUAGUUA | 0.922 ± 0.049 | 0.0536 ± 0.0099
UCCUCCUACAGCUUAGCAUAGUAUUUAGUUA | 1.31 ± 0.054 | 0.0108 ± 0.0023
UCGCCCUACAGCUUGCAUAGUAUUUAGUUA | 1.32 ± 0.055 | 0.0692 ± 0.011
UCCUGGUACAGCUUGCAUAGUUAAUAGAAA | 0.023 ± 0.0089 | 
AGGACCUACAGCAACCAUAGUAUUUAGUUA | 0.426 ± 0.039 | 
AGGACCUACAGCUUGGCAUAGUAUUUAGUUA | 1.17 ± 0.17 | 0.0407 ± 0.0099
AGGACCAACAGCUUGCAUUGUAUUUAGUUA | 0.923 ± 0.044 | 0.0356 ± 0.0086
UCCUGCUACAGCUUGCAUGUAUUUAGUUA | 0.413 ± 0.054 | 0.00516 ± 0.0026
UCGAGCUAGAGCUUGCAUAGUAUUUAGUUA | 0.962 ± 0.051 | 0.0483 ± 0.0092
AGGACCUACAGCUUGCAUAGAAUUUUGUUA | 0.501 ± 0.047 | 0.0183 ± 0.0047
UCCUGCUACAGCUUGCUUAGUAUUUAGUUA | 0.987 ± 0.056 | 0.0337 ± 0.008
UGGACCUACAGCUUGCUAUAGUAUUUAGUUA | 0.0205 ± 0.0066 | 
AGGACCCUACAGCUUGCAUAGUAUUUAGUUA | 1.24 ± 0.083 | 0.0716 ± 0.012
AGCUGCUACAGCUUGCAUAGUAUUUAGUUA | 1.49 ± 0.07 | 0.0697 ± 0.012
UCCUGGAUGUCGAUGCAUAGUAUUUUGUUA | 0.00674 ± 0.0031 | 
UCCUCCUACAGCAUGCAUAGUAUAUAGUUA | 0.786 ± 0.042 | 0.00795 ± 0.0022
UCGACCUAGAGCUUGCUUAGUAUUUAGUUA | 1.34 ± 0.048 | 0.0282 ± 0.0063
UGGACCUACGCUUGCAUAGUAUUUAGUUA | 1.4 ± 0.081 | 0.046 ± 0.008
AGGACCUACAGCUUGCAUAGUAUAAAGAAA | 0.434 ± 0.077 | 
AGGACCUACAGCAUGCAUACUAUUUAGUUA | 0.39 ± 0.023 | 0.0205 ± 0.0035
